# Results as given in PubChem BioAssay (NCATS).
# Unmarked numbers belong to inactive results. Calls come from the whole dose curve; as a rule, active = well fitted activation curve with a large enough effect; inconclusive = small, poorly fitted or top-dose-only effect, or effect the other way; inactive = flat fitted curve, though single readings scatter.
# Experiment: Cellular Toxicity (caspase-3) Renal Proximal Tubule (AID 667);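 note: cells exposed to compound for 16 hours at 37 °C before detection; 0% = DMSO basal and 100% = 10 µM staurosporine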
# Settings: renal proximal tubule cells, primary cells freshly taken from rat; Potency: caspase-3 activation; series mostly up to 91.7 µM; caspase-3 activation: at the top concentration
# From the text: NIH Chemical Genomics Center [NCGC]
# NIH Molecular Libraries Screening Centers Network [MLSCN]
# National Institutes of Environmental Health Sciences [NIEHS]
# National Toxicology Program [NTP]
# We have developed a 1536-well cell-based assay for quantitative high throughput screening (qHTS) against a number of cell lines to determine in vitro caspase 3/7 activity of small molecules. This particular assay uses the primary kidney proximal tubule cells freshly isolated from rat.
# NCGC Assay Protocol Summary:
# The Caspase-Glo 3/7 assay (Promega) is a homogeneous method to measure caspase-3 and caspase-7 activities in cultured cells. The quantitation of caspase 3/7 activity is based on the cleavage of a peptide-aminoluciferin substrate. After caspase cleaves the substrate the free aminoluciferin is liberated and serves as the substrate of luciferase, which generates the light. The luminescent signal is proportional to the amount of caspase 3/7 activity present.
# Using the Caspase-Glo 3/7 assay, the amount of caspase 3/7 activity was measured in the rat kidney proximal tubule cells with complete culture medium following compound treatment for 16 hours. The assay was performed in opaque white 1536-well plates. In the screen, staurosporine and doxorubicin were used as positive controls. Library compounds were measured for their ability to cause the activation of caspase 3/7 in the cell line, as reflected by an increase in luminescence signal, in a concentration-dependent manner. Data were normalized to the controls for basal activity (DMSO only) and 100% stimulation (10 uM staurosporine). AC50 values were determined from concentration-response data modeled with the standard Hill equation.
# qHTS protocol for caspase 3/7 assay in rat kidney proximal tubule cells
# [Step] [Parameter] [Value] [Description]
# 1. Reagent; 5 uL; 1000 rat kidney proximal tubule cells/well
# 2. Time; 5 hr; 37 °C incubation
# 4. Controls; 23 nL; doxorubicin 7 pM to 100 uM & staurosporine 1.4 pM to 20 uM
# 5. Time; 16 hr; 37 °C incubation
# 6. Reagent; 5 uL; Caspase-Glo 3/7 reagent
# 7. Time; 1 hr; Room Temperature
# 8. Detection; Luminescence; Viewlux plate reader
# Keywords: caspase 3/7, apoptosis, rat kidney proximal tubule cells, luminescence, NTPHTS, NTPHTS_NCGC, NIEHS, EPA, DSSTox, MLSMR, MLSCN, NIH Roadmap, qHTS, NCGC
row,SMILES,caspase-3 activation
1,O=C(O)c1c(Cl)cccc1Cl,16.3%
2,O=C(Cl)c1ccccc1[N+](=O)[O-],8.83%
3,CCCCCO,4.98%
4,O=C(O)c1ccccc1[N+](=O)[O-],1.53%
5,CCCCCCCN,4.67%
6,O=[N+]([O-])c1ccc(Cl)cc1Cl,0.231%
7,Cc1ccc2nc(-c3ccc(N)cc3)sc2c1S(=O)(=O)O,-29.8%
8,O=CNc1ccccc1,-3.56%
9,CC(=O)CCc1ccccc1,-8.67%
10,C=C(C)C(=O)OCC(C)O (stereo not given),0.11%
11,CCCCC(CC)COC(=O)CCCCC(=O)OCC(CC)CCCC (stereo not given),-5.06%
12,CNC(=O)c1ccccc1,5.41%
13,O=Cc1cccc(Br)c1,-10.9%
14,C=C(C)OC(C)=O,-10.6%
15,CCCCOCCOCCSC#N,0.374%
16,O=C(O)c1ccccc1Cl,5.17%
17,Cc1ccc(Br)cc1,2.08%
18,c1ccc2[nH]cnc2c1,-2.8%
19,Cc1cccc2ccccc12,1.76%
20,NC(=O)CCCCC(N)=O,-9.26%

row,SMILES,caspase-3 activation
1,Cc1cccc(C)c1[N+](=O)[O-],-0.688%
2,Nc1cc(Cl)c([N+](=O)[O-])cc1O,-6.78%
3,O=C(O)c1ccc(C(=O)O)cc1,0.687%
4,CN(C)CCCCl,-1.06%
5,CCc1ccccc1,2.65%
6,Cc1nc2ccc(Cl)cc2[nH]1,3.62%
7,CCCCC(CC)CO (stereo not given),-0.138%
8,O=P(O)(OCc1ccccc1)OCc1ccccc1,-4.41%
9,CC(=O)c1cccc([N+](=O)[O-])c1,-7.08%
10,NC(=O)NC(N)=O,-0.731%
11,CCCCCCCCC,-7.04%
12,ClC/C=C/CCl,-2.83%
13,Clc1cc(Cl)cc(Cl)c1,4.6%
14,C[C@@H]1O[C@@H](O[C@@H]2[C@@H](O)[C@H](OCCc3ccc(O)c(O)c3)O[C@H](CO[C@@H]3O[C@H](CO)[C@@H](O)[C@H](O)[C@H]3O)[C@H]2OC(=O)/C=C/c2ccc(O)c(O)c2)[C@H](O)[C@H](O)[C@H]1O,-6.26%
15,Cc1ccc2cccnc2c1,3.06%
16,C=C(C)C(=O)OCCCCCC,3.52%
17,CC(=O)CC(C)C,-0.296%
18,CC/C=C1/OC(=O)c2ccccc21,1.51%
19,BrC(Br)C(Br)Br,-4.03%
20,Cc1ccc2ncccc2c1,-15.3%
